High-throughput results: PubChem BioAssay, National Center for Advancing Translational Sciences (NCATS)
Shown are actives, neighbours in structure and some others; about 1.3% of the full set was active somewhere.
TRPV1 ag: agonists of human vanilloid receptor 1 (TRPV1) | 320,000 tested, 0.19% active | TRPV1-expressing cells, Fluo-8 calcium influx, agonist mode | activation, % at 8.33 µM; in the data active means activation above about 80%; inconclusive means between about 30% and that limit; further: 0% is about no effect
Target sequence (Q8NER1 whole entry, looked up): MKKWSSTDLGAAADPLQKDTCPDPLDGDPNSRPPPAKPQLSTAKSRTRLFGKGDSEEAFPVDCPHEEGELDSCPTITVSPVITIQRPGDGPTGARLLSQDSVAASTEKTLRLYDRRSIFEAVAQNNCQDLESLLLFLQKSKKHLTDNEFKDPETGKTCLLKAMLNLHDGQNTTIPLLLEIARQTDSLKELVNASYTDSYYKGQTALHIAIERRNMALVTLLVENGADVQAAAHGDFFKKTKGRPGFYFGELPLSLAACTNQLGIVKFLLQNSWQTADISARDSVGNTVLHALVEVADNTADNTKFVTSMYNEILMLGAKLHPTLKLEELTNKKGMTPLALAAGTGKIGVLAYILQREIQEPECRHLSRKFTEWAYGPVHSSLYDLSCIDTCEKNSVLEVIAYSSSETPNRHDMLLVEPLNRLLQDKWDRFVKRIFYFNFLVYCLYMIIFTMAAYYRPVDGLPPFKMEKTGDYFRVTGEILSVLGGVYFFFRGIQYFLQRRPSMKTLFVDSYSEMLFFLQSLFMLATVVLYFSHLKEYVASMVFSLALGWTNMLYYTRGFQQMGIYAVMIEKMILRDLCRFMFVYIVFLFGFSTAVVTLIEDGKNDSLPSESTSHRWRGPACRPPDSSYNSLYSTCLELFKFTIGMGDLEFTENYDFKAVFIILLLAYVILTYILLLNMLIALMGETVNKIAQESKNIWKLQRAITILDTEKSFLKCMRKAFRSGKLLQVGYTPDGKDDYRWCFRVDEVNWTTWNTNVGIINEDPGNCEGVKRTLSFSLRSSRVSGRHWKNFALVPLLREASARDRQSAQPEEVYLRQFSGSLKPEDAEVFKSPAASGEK
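Cells expressing TRPV1 were dye-loaded with Fluo-8 and read kinetically: 10 s baseline, 3 min after compound (agonist portion), then 2 min after EC20 capsaicin (allosteric enhancer portion). Calcium-bound dye fluorescence at 480/520 nm.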
KCNH2 3.1 inh: inhibitors of human KCNH2 3.1 potassium channel isoform | AID 720553 | activity change, % (tested at about 1.8 µM) | U2OS KCNH2 3.1, thallium flux FluxOr; hits give low values | 340,000 tested, 0.95% active;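 active means maximum activity change below -70%; inconclusive means maximum activity change from -70% to -50%; inactive means maximum activity change above -50%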;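 further: thallium influx rate constant from kinetic fluorescence after stimulation buffer; on the % scale 0 is the no-effect control and ±100 the full control effect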
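Virally transduced U2OS (3.1 isoform, 4 h infection in dark at RT) → overnight 37 C → FluxOr + Red40 in HBSS/HEPES, 45 min → stimulation buffer, 2 min kinetic read → rate constant vs DMSO controls.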
MBNL1-CUG inh: inhibitors of human MBNL1 binding to CUG repeat RNA. TR-FRET MBNL1-His/biotin-(CUG)12 binding, 665/545 ratio. Potency, µM (top dose mostly 57.5 µM), without a hit: at the top dose activity change, negative = inhibition, usual class: inhibitors. 280,000 tested, 0.036% active. AID 2675; active means well fitted inhibition curve with a large enough effect in the signal ratio, with a control signal flat, not every such curve was filed as active; inconclusive means small, poorly fitted or top-dose-only effect, or effect the other way, or a change in a side signal; inactive means no such curve, though single readings can be large or run the other way; the % refers to the signal ratio; further: potency means the concentration at half of the fitted maximal effect; on the % scale 0 is the no-effect control and ±100 the full control effect
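TR-FRET readout: Ex 340 nm, 665/545 nm emission ratio, normalized to buffer-only (basal) and MBNL1-(CUG)12 controls. Complex of MBNL1-His with Biotin-(CUG)12, compounds 92 nM–58 uM, incubated 60 min at room temperature.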
KCNH2 WT inh: inhibitors of human wildtype KCNH2 potassium channel. U2OS, BacMam KCNH2, thallium flux FluxOr; hits give low values. activity change, % at 1.84 µM. 340,000 tested, 0.37% active;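 active means maximum activity change below -70%; inconclusive means maximum activity change between -70% and -50%; inactive means maximum activity change above -50%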; further: on the % scale 0 is the no-effect control and ±100 the full control effect
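U2OS cells transduced with wild-type KCNH2 virus are loaded with FluxOr dye for 45 min, and thallium flux is measured in kinetic reads before and after stimulation buffer. Rate constants are normalized to DMSO controls.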
TRPV1 potentiator: human TRPV1 potentiation. Q8NER1. TRPV1-expressing cells, Fluo-8 calcium influx, capsaicin EC20 potentiation. potentiation, % at 8.33 µM. 320,000 tested, 0.02% active. AID 540277; in the data active means potentiation above about 80%; inconclusive means between about 30% and that limit; further: 0% is about no effect
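TRPV1-expressing cells were cultured overnight at 35.5C and loaded with Fluo-8 calcium dye for 40 to 90 min at room temperature. After a 10 s baseline, compound was added and calcium influx was read kinetically for 3 min (ex 480/em 520 nm).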
Active calls of the source: *; u = inconclusive; x = no result shown; [ ] = remark or other dose.

SMILES	TRPV1 ag	KCNH2 3.1 inh	MBNL1-CUG inh	KCNH2 WT inh	TRPV1 potentiator
Cc1ncc([N+](=O)[O-])n1CC(=O)N/N=C/c1ccccc1F	2.8	7.5	12.5%	-5.8	-2.8
O=C(COC(=O)CNC(=O)c1ccc(Cl)cc1Cl)NNC(=O)c1ccccc1F	x	12.8	x	3.0	x
COc1cc(NC(=O)CSc2nnc(NC(C)C)s2)cc(OC)c1OC	1.6	19.1	1.4%	-11.9	-2.2
O=C(O)c1ccc(C(=O)c2cc([N+](=O)[O-])cc([N+](=O)[O-])c2)cc1	x	15.4	x	2.6	x
O=C(O)Cc1sc(N/N=C\c2ccncc2)nc1-c1ccccc1	14.0	7.6	u	-6.1	-2.1
COc1cc(NS(=O)(=O)c2ccc3[nH]c(=O)oc3c2)cc(OC)c1	-5.4	-71.1*	-11.2%	19.5	1.3
CCOc1ccc(CN(C)CC(=O)NCc2ccccc2)cc1	7.6	-87.3*	x	0.5	-1.6
COC(CNC(=O)CCc1c(C)nc2c(c(C)nn2-c2ccc(C)cc2)c1C)OC	81.9*	18.8	-3.6%	2.8	-20.8
O=C(CN1CCCC1)Nc1ccccc1Sc1ccc(Cl)cc1	-11.9	-90.2*	9.5%	10.2	-13.5
COc1cc(/C=N/NC(=O)C2CCN(CC(O)COCc3ccccc3)CC2)cc(OC)c1OC (configuration not stated)	0.4	-28.6	5.5%	-31.5	-1.9
CCN(Cc1ccc2c(c1)OCCO2)C(=O)CSc1nc(C)nc2sc(C)c(C)c12	30.0	-6.6	x	6.3	-4.4
CCOC(=O)c1csc(NC(=O)CSc2nnnn2-c2ccc3c(c2)OCCO3)n1	-2.5	-15.6	18.2%	-117.9*	15.5
CN(C)/C=C1\C=C2C(=O)c3ccccc3N2C1=O	92.5*	9.5	u	-22.3	-20.5
Cc1cc(=O)oc2c3c(cc(OCC(=O)NCC4CCC(C(=O)O)CC4)c12)OC(C)(C)CC3 (configuration not stated)	-3.5	4.1	-4.9%	0.6	1.5
CCN1C(=O)C(CC(=O)Nc2ccc(OC)cc2)N(CCCN2CCN(c3ccc(F)cc3)CC2)C1=S (configuration not stated)	7.0	-82.9*	-23.6%	-75.5*	-3.6
COc1ccc(NC(=O)CSc2nnc(N)s2)cc1	-0.5	6.7	0.0%	-0.6	4.5
O=C(COC(=O)c1cnc(Cl)c(Cl)c1)Nc1ccc(S(=O)(=O)N2CCCC2)cc1	9.4	-96.8*	3.3%	17.8	-2.1
Nc1c(-c2cccc(Cl)c2)cnn1-c1ccccc1	23.5	-87.6*	u	-6.0	-5.6
CCN1CCN(S(=O)(=O)c2ccc(OC)c(Br)c2)CC1	9.8	-0.3	-4.8%	-88.5*	1.9
Cc1cc(C)c2c(n1)SCC(=O)N2CC(=O)Nc1ccc(C)c(C)c1	2.1	-130.2*	-6.0%	1.8	5.0
CN(C)CCC(=O)N1C/C(=C/c2ccccc2)C(=O)/C(=C\c2ccccc2)C1	x	-72.3*	x	47.1	x
COc1ccc(C[C@@H]2CN3C(=NC[C@@H]3C)N2C[C@H](C)NC(=O)CCC2CCCCC2)cc1	1.1	-84.3*	7.7%	-129.5*	23.3
Cc1cc(C)c(CN2CCC(n3nccc3NC(=O)c3ccccc3Cl)CC2)cc1C	-1.5	x	-2.7%	-5.8	4.9
C=CCn1c(SCc2c(Cl)cccc2Cl)nnc1-c1cccnc1	4.8	-120.3*	-2.4%	3.1	-6.9
CN(C(=O)C1CCC(=O)N(CCCN2CCCC2=O)C1)C(C1CC1)C1CC1 (configuration not stated)	2.3	13.1	-3.6%	4.6	-14.5
SMILES	TRPV1 ag	KCNH2 3.1 inh	MBNL1-CUG inh	KCNH2 WT inh	TRPV1 potentiator
O=[N+]([O-])c1cc(S(=O)(=O)O)cc([N+](=O)[O-])c1NN(c1ccccc1)c1ccccc1	-0.8	9.8	28.6%	-4.6	-13.1
COc1ccc(CNCC(O)(c2ccc(F)cc2)c2ccc(F)cc2)cc1	3.1	-104.9*	-2.3%	7.9	u
COc1ccccc1Cc1nnnn1CC(=O)O	5.8	-91.8*	-13.6%	0.1	7.0
CCCCNc1c(-c2ccc(OC)c(SC(C)CC)c2)nc2ccc(C)cn12 (configuration not stated)	x	-47.5	x	-6.1	x
COCCOC(=O)C(C#N)c1nc2ccccc2nc1N1CCN(Cc2ccccc2)CC1 (configuration not stated)	14.5	-87.6*	u	-11.0	23.3
NC(=O)COC(=O)CC(c1ccccc1)c1ccccc1	25.1	-94.1*	-6.6%	8.3	-26.2
CCN1N=C(c2ccccc2)Cn2c1nc1ccccc12	89.6*	x	19.0%	-18.4	-14.2
CN(C)c1nc(Cl)nc(N(C#N)CCOc2ccccc2)n1	10.9	-83.2*	-2.7%	-1.9	3.9
CC(=O)c1cccc(OCC(O)CN2CCN(C(=O)c3ccco3)CC2)c1 (configuration not stated)	-0.9	6.7	0.8%	-11.3	4.6
O=C(Nc1cccc(S(=O)(=O)N2CCCC2)c1)c1ccc2c(c1)OCO2	-6.7	0.3	-0.5%	-1.3	-2.7
CCn1nc(C)c(CN2CCC(n3nccc3NC(=O)c3ccccc3OC)CC2)c1C	-4.7	-15.4	-9.2%	25.3	-22.6
CC1C/C(=N/NC(=O)c2cccc(F)c2)c2ccc(O)cc2C1 (configuration not stated)	-2.5	18.7	5.3%	-1.3	2.9
COCC(C)OC(=O)C(C#N)c1nc2ccccc2nc1N1CCN(Cc2ccccc2)CC1 (configuration not stated)	x	-25.9	4.5%	12.1	x
O=C(C1CCCCC1)N1CCC(c2nc3ccccc3[nH]2)CC1	0.3	-89.6*	-5.8%	1.0	-12.7
CCOc1nc(NCCN2CCOCC2)nc(Nc2ccc([N+](=O)[O-])cc2)n1	u	x	14.4%	22.5	-7.6
O=C(NCc1ccc(F)cc1)Nc1ccc(Cl)cc1	80.0*	-3.7	-11.9%	-2.7	-10.6
COc1cccc(CN2CCc3ccc(NC(=O)CCc4ccc(C)cc4)cc3C2)c1O	11.5	-81.3*	12.1%	24.7	-0.9
Cc1cccc(CN2C(=O)/C(=C\c3ccc(C(=O)NCCN4CCOCC4)cc3)Sc3ccccc32)c1	4.2	-81.4*	3.4%	-5.0	22.0
CCOC(=O)c1c(N)nn(C(=O)C(C)C)c1-c1ccc(OC)cc1	9.8	-8.4	1.9%	-2.1	-5.5
CCCCNC(=O)COC(=O)CNC(=O)c1cc(Cl)cc([N+](=O)[O-])c1	0.7	-12.8	u	4.2	9.7
CCC(Sc1nc2ncccc2[nH]1)C(=O)N1CCOCC1 (configuration not stated)	-3.4	-8.1	-3.1%	5.8	28.5
Cn1c(=O)c(C(=O)c2ccc(S(C)(=O)=O)c(Cl)c2Cl)c(O)c2ccccc21	x	-0.7	x	5.1	x
CCCCOc1ccc(C(=O)N/C(=C\c2ccc(OC)cc2)C(=O)OCc2ccco2)cc1	-3.1	0.7	-3.8%	-10.9	13.7
COCCNC(=O)c1ccc(CN2CCC(Cc3ccccc3)CC2)cc1	-3.5	-4.4	-28.8%	-1.7	1.1
C/C(=N\NC(=O)CCCOc1ccc(Cl)cc1C)c1ccc(C)o1	26.7	-5.1	-11.7%	-12.1	-10.7
